D2 ag-1 = activates the human D2 dopamine receptor; P14416; HEK293 T-REx D2 cells, calcium flux agonist mode; activation, % at 2 µM; actives 0.53% (n = 340,000); AID 485358;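 active means activation over 3 SD above normal in the single-dose calcium agonist read, cut at about 30% in these data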; further: 0% is about no effect
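Agonism is scored from calcium flux in a force-coupled, inducible HEK293 cell line expressing D2, read kinetically for 180 s after compound addition against dopamine controls.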
D2 antag = D2 dopamine receptor (human) antagonism; P14416; HEK293 TREx D2 cells, calcium flux, dopamine EC80; inhibition, % at 10 µM; actives 2% (n = 340,000); AID 485344; in the data active means inhibition above about 30%; inactive means below that, where a call was filed; further: 0% is about no effect
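Dopamine at EC80 is the agonist stimulus; test compounds precede it by 180 s. Calcium flux read kinetically in a force-coupled, inducible HEK293 T-REx D2 cell line.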
D2 PAM-1 = D2 dopamine receptor (human) potentiation; P14416; potentiation, % at 10 µM; HEK293 T-REx D2, calcium flux, EC20 dopamine potentiation; actives 0.34% (n = 340,000); AID 485347;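 active means potentiation over 3 SD above the plate norm, cut at about 30% in these data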; further: 0% is about no effect
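Cells plated with tetracycline inducer and held overnight at 30 C; calcium dye loaded 30–90 min at room temperature; baseline taken, compound added and read 180 s; EC20 dopamine then added and read 180 s.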
D2 ag-2 = agonists of human D2 dopamine receptor (beta-arrestin); activation, % (concentration not given with the values); P14416; DiscoveRx PathHunter D2 beta-arrestin, luminescence, 90 min; 100% = 57 uM dopamine signal; actives 0.084% (n = 360,000); in the data active means activation above about 40%; inconclusive means between about 15% and that limit
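Agonist mode: compounds alone added to overnight-plated D2 PathHunter cells for 90 min at 37 C, with 57 uM final dopamine (EC100) defining full response. Beta-arrestin recruitment detected by chemiluminescent reagent, read after 1 h at ambient temperature.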
D2 PAM-2 = positive allosteric modulators of human D2 dopamine receptor; DiscoveRx D2 beta-arrestin cells, luminescence, 90 min; 100% = 57 uM dopamine signal; potentiation, % (test concentration not listed); actives 0.23% (n = 360,000); in the data active means potentiation above about 50%; inconclusive means mostly about 30% to 49%
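PathHunter D2 cells, attached overnight at 37 deg C, received compound in DMSO plus dopamine at EC20 (50 nM final) for 90 min at 37 deg C. Beta-arrestin recruitment was read as luminescence after 1 h with detection reagent at ambient temperature.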
D3 arrestin ag = D3 receptor agonism confirmed, beta-arrestin readout. shares compounds with D2 ag-1. AID 720506. Potency, µM (highest dose often 76.9 µM), for the others: top-dose activation, most hits filed as activators. DiscoveRx D3 beta-arrestin cells, luminescence, 90 min. actives 4% (n = 2,300);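 further: potency means the concentration at half of the fitted maximal effect; 100% = dopamine control response; nearly all actives have a fitted effect of over 70% in size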
Target sequence (P35462 whole entry, looked up): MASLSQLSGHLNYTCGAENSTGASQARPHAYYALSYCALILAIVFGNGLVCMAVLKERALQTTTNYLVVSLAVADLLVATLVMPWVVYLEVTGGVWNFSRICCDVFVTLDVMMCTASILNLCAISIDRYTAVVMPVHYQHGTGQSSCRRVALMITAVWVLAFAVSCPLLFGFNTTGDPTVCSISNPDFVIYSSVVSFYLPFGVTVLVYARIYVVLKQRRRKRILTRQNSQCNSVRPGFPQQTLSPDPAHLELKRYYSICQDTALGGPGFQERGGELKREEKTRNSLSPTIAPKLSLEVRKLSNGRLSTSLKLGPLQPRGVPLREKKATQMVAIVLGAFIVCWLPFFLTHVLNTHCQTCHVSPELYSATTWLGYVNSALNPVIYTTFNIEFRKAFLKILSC
D2 ag-3 = D2 receptor agonism, beta-arrestin counterscreen | shares compounds with D2 ag-1 | DiscoveRx PathHunter D2 beta-arrestin, luminescence, 90 min; response scale: percent relative to full dopamine signal | Potency, µM (doses to about 76.9 µM), for the others: at the highest dose activation, most hits filed as activators | actives 5.9% (n = 2,300) | AID 720507; further: potency means the concentration at half of the fitted maximal effect; % of control where 0% means no effect; nearly all actives have a fitted effect of over 70% in size
Active calls of the source: *; u = inconclusive; x = not tested or not shown; ! = not active in a repeat. Hits are enriched below; roughly 2.4% of the tested compounds scored in any of these assays. Unless noted, the call rests on the fitted dose curve; in most records, active means well fitted activation curve with a large enough effect; inconclusive means small, poorly fitted or top-dose-only effect; inactive means flat fitted curve, though single readings scatter.

SMILES	D2 ag-1	D2 antag	D2 PAM-1	D2 ag-2	D2 PAM-2	D3 arrestin ag	D2 ag-3
NC(=O)c1ccc(OCCC(O)N2CC=C(c3ccc(F)cc3)CC2)cc1 (stereo not given)	34.9*	64.6*	-11.6	-1.0	-25.7	u	u
CCN(CC)c1ccc(/C=C2\C(=O)NC(=S)N(C)C2=O)o1	33.1*	9.8	3.8	2.3	-2.9	-27.7%	-9.8%
O=C(Nc1ccc2c(c1)OCO2)c1cccn(Cc2ccccc2)c1=O	x	x	16.6	x	x	x	x
Cc1ccc(OCC(=O)Nc2ccc(Cl)cc2C(=O)c2ccccc2)c(Br)c1	0.3	x	-1.7	x	x	x	x
CN1C(=O)CC(c2ccccc2)Nc2ccccc21 (stereo not given)	-0.1	-5.5	-0.7	-2.7	1.2	-6.9%	-3.8%
Cc1[nH]c2c(Cl)cccc2c1CCN	23.7	40.6*	-32.4	5.2	-32.2	2.9%	8.2%
CC1=C[C@@H]2c3cccc4[nH]cc(c34)C[C@H]2N(C)C1	x	x	-32.3	77.0*	92.0*	0.0891µM*	2.82µM*
CCCC(=O)NC1=C(N2CC2)C(=O)C(NC(=O)CCC)=C(N2CC2)C1=O	x	x	x	10.8	5.8	x	x
O=C(NCc1ccc(C(=O)N2CCC3(CC2)OCCO3)cc1)c1ccc2c(c1)OCO2	0.1	-22.3	5.0	-2.4	-7.0	x	x
C1=C(c2ccccc2)CCNC1	40.0*	42.9*	-29.5	-1.7	-8.8	-8.8%	0.8%
CSCCC(c1nnnn1Cc1ccccc1)N1CCC(n2c(=O)[nH]c3ccccc32)CC1 (stereo not given)	x	x	x	-0.6	u	x	x
Cc1cccc(C)c1NC1=NCCCS1	0.7	-9.0	-17.0	-6.7	3.7	x	x
Cc1ccc(OCC(=O)N2CCN(Cc3ccc(F)cc3)CC2)cc1	-2.1	x	-16.2	x	x	x	x
O=C(c1ccc2c(c1)N(Cc1c(F)cccc1Cl)C(=O)c1ccccc1S2)N1CCC2(CC1)OCCO2	-0.5	x	-0.7	x	x	x	x
CCOC(=O)C(NC(=O)CCl)(Nc1ccc(C(O)(C(=O)OCC)C(F)(F)F)cc1)C(F)(F)F (stereo not given)	0.3	-1.3	2.9	-2.9	-8.2	x	x
OC(COCc1ccc(Cl)cc1)CN1CC=C(c2ccccc2)CC1 (stereo not given)	-0.2	84.7*	16.8	83.0*	70.9*!	50.1µM*	44.7µM*
CC(CCc1ccccc1)NCCC#N (stereo not given)	76.7*	16.1	-26.4	10.1	5.6	u	23.5%
C=CCN1CCc2cccc3c2[C@H]1Cc1ccc(O)c(O)c1-3	87.6*	88.8*	-19.7	219.0*	113.5*	0.02µM*	0.0447µM*
O=C(CCN1C(=O)COc2ccccc21)N1CCC2(CC1)OCCO2	55.8*	-0.2	-18.6	1.4	0.4	-7.7%	-4.3%
COc1ccc(OCC(=O)N2CCN(Cc3cc(=O)n4nc(-c5ccccc5C)sc4n3)CC2)cc1	-0.1	x	14.9	x	x	x	x
COc1ccc(NC(=O)CN2C(=O)CN=C(c3ccccc3)c3ccccc32)c(OC)c1	1.0	x	-8.6	x	x	x	x
CN1C(=O)N(C)C(=O)C2(Cc3ccccc3N3CCCC32)C1=O (stereo not given)	1.4	-10.7	-4.6	-0.5	-3.3	x	x
O=[N+]([O-])c1ccc(CN2CC=C(c3ccccc3)CC2)cc1	77.7*	89.1*	-49.5	-0.9	-20.6	5.1%	10.3%
CC(=O)NCCc1c[nH]c2ccccc12	0.6	8.8	-3.2	-4.4	-18.4	x	x
O=C1NC(=S)N(c2ccc(Br)cc2)C(=O)/C1=C/N1CCN(C(=O)c2ccco2)CC1	27.5	11.4	-10.1	-3.9	-39.0	-4.5%	-2.2%
SMILES	D2 ag-1	D2 antag	D2 PAM-1	D2 ag-2	D2 PAM-2	D3 arrestin ag	D2 ag-3
CN1C(=O)N(C)C(=O)C2(Sc3ccccc3C2=O)C1=O	0.0	-8.6	-2.4	-2.2	-4.6	x	x
Cc1ccc(NC(=O)Cn2cc(C(=O)c3ccccc3)c3ccccc32)cc1	-0.2	x	6.9	x	x	x	x
CC(C)N1CCN(c2ccc(O)cc2)CC1	1.1	14.7	-27.4	9.6	-11.4	x	x
CC(C)CC(C)N (stereo not given)	0.5	6.4	-10.6	4.2	-11.6	-4.1%	-3.0%
COc1ccc(CNCCc2c[nH]c3ccccc23)c(OC)c1C	7.3	33.1*	-15.5	-2.3	-11.9	-5.9%	5.1%
Fc1ccccc1CNCCc1c[nH]c2ccccc12	16.1	25.7	-21.0	-0.6	-18.9	-23.1%	0.0%
Cc1c(Cl)cccc1NC(=O)CN1C(=O)C(C)N=C(c2ccccc2)c2ccccc21 (stereo not given)	0.5	x	18.2	x	x	x	x
O=[N+]([O-])c1cccc(O)c1	0.0	36.1*	11.1	-3.0	-4.1	-3.7%	0.1%
CCCCc1ccc2[nH]cc(CCN)c2c1	43.7*	14.2	-19.9	14.8	-13.1	-3.2%	u
CCOC(=O)C(O)(c1ccc(NC(=S)NC(=O)c2ccc(Cl)cc2Cl)c(C)c1)C(F)(F)F (stereo not given)	27.4	4.7	18.0	-3.5	-14.3	9.9%	-0.7%
c1ccc2c(CN3CCN(C4CCCCC4)CC3)c[nH]c2c1	-0.2	-10.1	-9.7	-0.6	-18.5	x	x
Cc1ccc(-n2nc(C)c3c2NC(=O)CSC3c2ccc(O)cc2)cc1Cl (stereo not given)	-1.5	x	8.4	x	x	x	x
OC(CNCCc1c[nH]c2ccccc12)c1ccccc1 (stereo not given)	12.4	54.0*	-0.6	-4.1	-13.7	-3.5%	5.3%
Cc1ccc(C)c(-n2c(C)nc3ccccc3c2=O)c1	0.3	-0.2	-18.7	-3.4	-15.2	x	x
CCOC(=O)C1(CCc2ccccc2)CCN(Cc2cccc3cnccc23)CC1	1.8	-18.6	-7.1	0.1	-10.0	x	x
COc1ccc(-n2nnnc2C(CCc2ccccc2)N2CCC(n3c(=O)[nH]c4ccccc43)CC2)cc1 (stereo not given)	x	x	x	u	27.2	x	x
OC(CN1CC=C(c2ccccc2)CC1)c1ccccc1 (stereo not given)	76.6*	74.6*	-31.2	2.7	-10.8	u	u
COc1ccccc1CN1CCCC(C(=O)c2ccccc2OC)C1 (stereo not given)	0.2	-7.2	-16.0	1.8	-24.7	x	x
COc1c2c(cc3c1OCO3)CCN(C)C2	68.5*	74.8*	-13.1	-4.6	6.6	u	u
COC(=O)C1=C(c2ccc(-c3ccccc3)c(F)c2)C[C@@H]2CC[C@H]1N2C(=O)NCC1CC1	0.6	-15.9	-10.3	1.6	-85.0	x	x
COc1ccc(CCN)cc1O	x	x	x	4.1	-17.1	x	x
CCN(C(=O)CN1CC=C(c2ccccc2)CC1)c1c(N)n(Cc2ccccc2)c(=O)[nH]c1=O	10.8	-12.6	-7.5	-2.3	-9.0	-12.0%	2.4%
O=C(COc1cc(Cl)ccc1Cl)Nc1ccc(Cl)cc1C(=O)c1ccccc1	0.3	x	-3.6	x	x	x	x

Screening results deposited in PubChem by National Center for Advancing Translational Sciences (NCATS).
